A selection: hits, their analogues and other compounds. The true share with any hit is near 6.8%.
USP28 inh: inhibitors of human USP28 deubiquitinase. Q96RU2. purified USP28, Ub-rhodamine cleavage fluorescence, 30 min. inhibition, % at 25 µM. 47,000 compounds, 3% hits. AID 1645857
Target sequence (Q96RU2 whole entry, looked up): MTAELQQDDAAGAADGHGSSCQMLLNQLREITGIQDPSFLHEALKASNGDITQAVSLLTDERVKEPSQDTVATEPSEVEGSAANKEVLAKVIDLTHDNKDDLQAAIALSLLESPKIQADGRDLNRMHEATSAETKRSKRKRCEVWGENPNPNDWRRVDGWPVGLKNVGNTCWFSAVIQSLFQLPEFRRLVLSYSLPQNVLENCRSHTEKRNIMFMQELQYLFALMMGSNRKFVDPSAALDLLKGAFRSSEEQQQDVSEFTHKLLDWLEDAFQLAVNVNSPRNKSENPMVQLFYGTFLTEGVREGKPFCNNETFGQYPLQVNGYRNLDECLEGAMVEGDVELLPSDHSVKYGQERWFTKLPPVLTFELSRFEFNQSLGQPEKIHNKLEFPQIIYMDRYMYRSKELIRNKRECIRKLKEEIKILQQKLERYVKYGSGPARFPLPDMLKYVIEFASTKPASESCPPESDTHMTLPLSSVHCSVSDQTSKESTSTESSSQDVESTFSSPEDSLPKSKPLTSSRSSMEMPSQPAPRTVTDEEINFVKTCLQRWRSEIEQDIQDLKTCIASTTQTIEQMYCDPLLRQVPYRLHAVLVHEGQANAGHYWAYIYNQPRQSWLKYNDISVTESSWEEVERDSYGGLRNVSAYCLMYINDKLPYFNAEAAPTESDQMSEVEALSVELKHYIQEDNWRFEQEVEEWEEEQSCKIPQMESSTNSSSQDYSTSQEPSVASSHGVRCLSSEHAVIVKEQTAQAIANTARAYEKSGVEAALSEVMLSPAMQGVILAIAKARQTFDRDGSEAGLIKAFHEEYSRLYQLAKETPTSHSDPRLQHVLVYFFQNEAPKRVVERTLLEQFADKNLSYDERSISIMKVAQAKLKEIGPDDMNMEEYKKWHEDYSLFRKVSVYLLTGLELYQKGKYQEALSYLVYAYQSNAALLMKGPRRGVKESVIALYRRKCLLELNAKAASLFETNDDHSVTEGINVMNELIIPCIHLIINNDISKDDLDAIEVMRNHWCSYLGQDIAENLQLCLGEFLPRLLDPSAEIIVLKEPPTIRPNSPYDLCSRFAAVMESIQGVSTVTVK
USP10 inh: blocks human USP10 ubiquitin-rhodamine cleavage | inhibition, % at 20 µM | Q14694 | purified USP10, Ub-rhodamine fluorescence, 60 min | 47,000 compounds, 1.1% hits
UCHL1 inh: inhibitors of human UCHL1 deubiquitinase. P09936. purified UCHL1, Ub-rhodamine cleavage fluorescence. 47,000 compounds, 0.2% hits. inhibition, % at 20 µM
USP7 inh: inhibitors of human USP7 deubiquitinase | purified USP7, Ub-rhodamine cleavage fluorescence | inhibition, % at 20 µM | 47,000 compounds, 0.3% hits | AID 1645854
OTUD3 inh: human OTUD3 deubiquitinase inhibition; purified OTUD3, Ub-rhodamine fluorescence, 2 h; inhibition, % at 25 µM; 47,000 compounds, 0.7% hits; AID 1645858
USP8 block: human USP8 deubiquitinase inhibition. P40818. 47,000 compounds, 4.2% hits. purified USP8, Ub-rhodamine cleavage fluorescence, 30 min. inhibition, % at 20 µM
Active calls of the source: *; x = not tested or not shown. Rule as the data show it: active = inhibition above about 30%; inactive = the rest.

SMILES	USP28 inh	USP10 inh	UCHL1 inh	USP7 inh	OTUD3 inh	USP8 block
O=C(COc1ccc2c(c1)OCO2)Nc1ccc2c(c1)OCCO2	35.9*	-0.8	0.5	-0.1	-2.1	-2.2
N#Cc1ccc(-c2ccc(OCC(=O)Nc3ccc4c(c3)OCO4)cc2)cc1	3.7	6.9	0.2	0.0	-2.7	43.3*
CCCn1cc(C(=O)NCc2ccc(C)cc2)c2nn(-c3ccccc3)c(=O)c-2c1	-9.1	0.9	-2.7	1.6	-3.9	2.6
Fc1cccc(-c2noc(-c3ccc(N4CCC5(CC4)OCCO5)nc3)n2)c1	4.5	-0.4	0.0	2.4	8.7	-2.7
Cc1ccccc1C(=O)Nc1ccc2c(c1)C(=O)N(C)c1ccccc1O2	40.2*	4.5	1.5	4.3	-1.8	9.1
C[C@H](NC(=O)[C@H](Cc1c[nH]c2ccccc12)n1c(=O)[nH]c2ccccc2c1=O)C(=O)N1CCC(C(=O)O)CC1	-8.9	2.4	-3.5	-0.8	-11.2	-21.6
Cc1ccc(-c2ncc(C(=O)Nc3c(F)cccc3F)c(-c3ccncc3)n2)cc1	-109.2	-2.6	-14.3	-18.0	-89.9	60.6*
CC(C)CS(=O)(=O)N1C[C@H]2C[C@H](C(=O)NCC3CC3)[C@@H](C1)O2	6.5	-1.2	-0.8	3.2	8.3	-9.0
CCOC(=O)N1CCN(C(=O)c2ccc(NCc3ccc(F)cc3)c(S(=O)(=O)Nc3cccc(C(F)(F)F)c3)c2)CC1	26.3	56.5*	7.6	8.1	-0.5	16.9
O=C(COc1cccc(N2CCCC2=O)c1)Nc1ccc2c(c1)OCCO2	36.4*	-0.3	-3.2	-0.2	0.0	-1.1
O=C(COc1ccc(Cl)cc1Cl)Nc1ccc2[nH]c(=O)[nH]c2c1	46.5*	31.0*	-0.1	20.6	7.0	51.2*
CNc1nc(C2CCCN(C(=O)c3cc(C4CC4)on3)C2)nc2c1CCN(C)C2 (centres undefined)	-75.8	-3.1	-1.1	-9.7	-36.6	36.4*
O=C(c1ccc(Cn2c(=O)[nH]c3ccccc3c2=O)cc1)N1CCN(Cc2ccc3c(c2)OCO3)CC1	18.3	4.2	4.8	6.1	0.4	9.4
CCn1c(=O)c(-c2ccc(C(=O)NCc3ccc(OC)cc3OC)cc2)nc2cccnc21	11.0	2.6	6.3	6.6	3.3	9.9
Cc1cccc(C(C)C)c1NC(=O)Cn1c(COc2ccccc2)nc2ccccc21	3.2	7.8	-1.3	3.0	9.3	28.1
CCNC(=O)c1cn(-c2ccc(S(=O)(=O)N3CCCC(C)C3)cn2)cn1 (centres undefined)	x	1.8	-0.9	2.3	-0.1	5.2
COc1cc2c(=O)c(C(=O)c3ccc(F)cc3)cn(CC(=O)Nc3ccc4c(c3)OCCO4)c2cc1OC	0.0	13.8	0.9	8.2	-2.5	-19.2
COc1cccc(NC(=O)CCCSc2nc3ccccc3[nH]2)c1	36.9*	2.9	3.2	5.4	-0.9	2.7
CCOC(=O)c1noc2nc(C)nc(NCc3ccccc3OC)c12	12.7	-2.1	3.2	1.8	8.9	43.3*
CN(C)S(=O)(=O)Oc1ccc(C(=O)Nc2ccc(F)cc2)cc1	31.8*	9.4	1.5	1.7	12.7	20.4
COCCN1CCS(=O)(=O)c2c(Cl)c(F)nc(Oc3ccccc3F)c21	5.2	0.2	0.2	-150.2	-1.9	52.9*
CCn1cc(C(=O)NCc2cccnc2)c(=O)c2cc(S(=O)(=O)N3CCCCC3)ccc21	5.4	-0.7	0.9	-1.7	1.9	-13.1
Cc1ccc(C(C)C)c(OCC(=O)Nc2ccc(S(=O)(=O)Nc3cc(C)nc(C)n3)cc2)c1	2.3	8.5	-0.1	0.5	-0.6	-8.9
Cc1cccc(C(=O)OCC(=O)Nc2ccc3[nH]c(=O)[nH]c3c2)c1C	39.8*	16.6	3.4	11.9	16.9	-61.8
COc1ccc(OC)c(CNC(=O)CC2CCN(C(=O)c3ccccc3)CC2)c1	13.3	3.6	2.5	3.1	8.5	3.9
SMILES	USP28 inh	USP10 inh	UCHL1 inh	USP7 inh	OTUD3 inh	USP8 block
CC(=O)Nc1ccc(NC(=O)C2CCC(CNS(=O)(=O)c3ccc(F)cc3)CC2)cc1 (centres undefined)	17.9	9.6	-2.3	7.3	12.6	24.8
O=C(Cn1cc(C(=O)C2CC2)c2ccccc21)NCc1ccc2c(c1)OCO2	51.1*	12.9	1.4	9.1	8.6	69.4*
Cc1nn(-c2ccc(F)cc2)c(C)c1S(=O)(=O)N1CCN(c2ccccn2)CC1	3.6	4.8	6.4	35.7*	21.1	-2.5
Cc1ccc(OCC(=O)NCC(c2ccco2)N2CCCC2)cc1C (centres undefined)	-14.1	-8.1	-3.7	-4.0	-22.3	-13.4
O=C1CN(Cc2cccc(F)c2)S(=O)(=O)c2ccccc2N1Cc1ccccc1F	6.0	11.6	2.9	12.9	10.8	3.2
Cc1ccc(NC(=O)CSc2nnc(-c3n[nH]c4c3CCC4)n2N)cc1C	-1.3	35.8*	4.6	7.7	0.6	7.7
Cn1c2ccccc2c2ncn(Cc3cccnc3)c(=O)c21	0.8	-12.0	-3.7	-4.0	-8.5	-0.9
CN1C(=O)COc2ccc(C(=O)CN3C(=O)COc4ccc(Cl)cc43)cc21	-0.1	2.5	-0.8	-0.3	-1.3	-62.8
CC(C)C(=O)Nc1ccc(-n2cnc(C(=O)NC3CCCCC3)c2)nc1	-2.4	4.1	-3.0	1.6	-5.1	-43.4
COc1ccc(NC(=O)N2CC[C@@H]3[C@H]2C(=O)N(C)[C@@H](Cc2ccccc2)C(=O)N3C)cc1	-9.2	0.9	-3.1	-8.5	-4.4	2.8
COc1ccc(-c2nc(-c3cn(-c4cccc(Cl)c4)nn3)no2)c(OC)c1	x	34.0*	10.3	25.2	-3.3	29.5
CC1(C)CC(=O)C2=C(C1)Nc1ccccc1N(C(=O)c1ccccc1)C2c1cccc(OCc2ccccc2)c1 (centres undefined)	-2.7	5.0	1.1	2.9	-3.1	-13.9
COc1ccc(-c2cc(C(=O)NCc3ccccc3)on2)cc1	-21.5	13.3	-3.4	-0.8	-11.2	5.6
Cc1ccc(S(=O)(=O)NCCn2c(N)c(C#N)c3nc4ccccc4nc32)cc1	-45.8	-10.0	-18.6	-59.9	15.3	64.9*
COc1ccc(-n2c(=O)c(CCC(=O)O)nc3ccccc32)cc1	-7.3	-0.7	4.8	-3.6	-8.9	15.1
CCn1cc2c(n1)c(=O)n(Cc1ccccc1)c(=O)n2CC(=O)Nc1ccc(OC)cc1	2.5	47.0*	4.3	9.9	-2.9	68.3*
Cn1c(CNc2ccc(F)cc2)nnc1SCC(=O)Nc1cccc2ccccc12	28.7	1.1	3.6	-45.0	0.9	12.5
COc1cc(OC)cc(C(=O)NCc2[nH]nc3ccccc23)c1	31.2*	2.1	1.6	1.2	11.6	2.3
COc1cc(N)c(Cl)cc1C(=O)OCC(=O)Nc1ccc(N2CCOCC2)cc1	3.1	0.1	3.9	6.7	5.3	38.7*
Cc1c(C)n(CCC(=O)N2CCC3(CC2)NC(=O)c2ccccc2N3)c2ccccc12	-54.5	-2.1	-4.4	-3.5	-29.0	-14.2

Screening results: PubChem BioAssay, Buhrlage Lab, Dana-Farber Cancer Institute and Novartis Institutes for BioMedical Research (Cambridge, Mass)
